Measured values: PubChem BioAssay (NCI)
About 83,000 compounds went through this panel and 20% of them were active in at least one assay; those are over-represented in the sample as a whole.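 Single-dose data. Exposure time 48 hours. Values below 10 considered active.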 A number with no mark means an inactive call. Active and inactive are the calls of the source.

Key:
Test in all cases: NCI-60 one-dose screen, 48 h (100 = growth as untreated, 0 = no growth, -100 = all killed)
Settings in all cases: 10 µM
SN12C renal = tested on: SN12C renal
UO-31 renal = tested on: UO-31 renal
TK-10 renal = tested on: TK-10 renal
ACHN renal = tested on: ACHN renal
CAKI-1 renal = tested on: CAKI-1 renal
A498 renal = tested on: A498 renal
CCRF-CEM leukemia = tested on: CCRF-CEM leukemia
MOLT-4 leukemia = tested on: MOLT-4 leukemia
SR leukemia = tested on: SR leukemia

Compound | growth (SN12C renal) | growth (UO-31 renal) | growth (TK-10 renal) | growth (ACHN renal) | growth (CAKI-1 renal) | growth (A498 renal) | growth (CCRF-CEM leukemia) | growth (MOLT-4 leukemia) | growth (SR leukemia)
O=C(Nc1ccc(CN2CCc3nc4cc(O)c(O)cc4cc32)cc1)c1ccc(Cl)c(Cl)c1 | 97.4% | 88.9% | 122% | 98.2% | 96.4% | 103% | 78% | 106% | 94.5%
COc1ccc(S(=O)(=O)Nc2c(/C=C\c3cc(OC)c(OC)c(OC)c3)ccc(OC)c2O)cc1 | 20.9% | 39.9% | 39.9% | 22.7% | 32.9% | -19.9% (active) | 13.5% | 8.7% (active) | 10.5%
O=C1/C(=C/c2ccc([N+](=O)[O-])o2)Oc2ccccc21 | -2.18% (active) | -61.5% (active) | -55.8% (active) | -9.64% (active) | -4.42% (active) | 70.3% | -1.87% (active) | – | 9.39% (active)
CC1(C)Cc2c(sc3ncn4nc(-c5ccc(O)cc5)nc4c23)CO1 | 63.5% | 44.3% | 56.4% | 67.6% | 76.7% | -9.39% (active) | – | 69.4% | 22.8%
Clc1ccc2c(NCCCNc3nccc(Nc4ccc(Br)cc4)n3)ccnc2c1 | -65.1% (active) | -72.3% (active) | -90.4% (active) | -90.6% (active) | -80.4% (active) | 19.6% | – | -44.6% (active) | –
Cn1c([N+](=O)[O-])cnc1/C=C1\Oc2cc(Cl)ccc2C1=O | -15.1% (active) | -35.2% (active) | -24.4% (active) | 6.42% (active) | -21.1% (active) | 57.4% | -0.667% (active) | – | 8.29% (active)
CC(=O)N1N=C(c2ccc(Cl)cc2)CC1c1sc(Cl)nc1Cl (stereo unspecified) | 69.6% | 40.9% | 68.8% | 105% | 75.9% | 9.27% (active) | 93.4% | 77.6% | 58.5%
O=C(c1cccs1)c1ccccc1Cc1ccccc1 | 96.4% | 80.3% | 94.5% | 100% | 89.6% | 58.4% | 93.7% | 92.5% | 93.1%
CNc1ncc(-c2ccc(C(F)(F)F)cc2)c(NC2CCCCCC2)n1 | 84% | 38.4% | 83.5% | 73.1% | 60.9% | 83.4% | – | 68.2% | 43.9%
Cc1ccc(C(=O)N2C/C(=C/c3ccccc3)C(=O)/C(=C/c3ccccc3)C2)cc1 | 79.5% | 56.6% | 96.7% | 72.6% | 63.2% | 71.7% | 23.3% | 32.6% | -12.4% (active)
O=S(=O)(NCCCNc1nccc(-c2c(-c3ccc(F)cc3)nc3sccn23)n1)c1ccc2ccccc2c1 | 49.2% | 13.1% | 35.4% | 39% | 33.2% | 62.4% | 28.3% | 35% | 28.5%
COc1ccc(S(=O)(=O)NCCCNc2nccc(-c3c(-c4ccc(F)cc4)nc4sccn34)n2)cc1 | 59.5% | 22.1% | 60.5% | 36.5% | 39.4% | 58.5% | 37.6% | 34.4% | 28.3%
COc1cc2cc3c(nc2cc1OC)CCN3Cc1ccc(NC(=O)Nc2cc(C(F)(F)F)cc(C(F)(F)F)c2)cc1 | 74.3% | 57.7% | 85.6% | 69.6% | 69.4% | 58.4% | – | 36.9% | 55.2%
O=c1cc(-c2ccccc2)[nH]n1-c1nc2ccccc2[nH]1 | 49.5% | 38.4% | 63.1% | 37.2% | 45.9% | 1.96% (active) | 11.9% | -18.6% (active) | 39.3%
CCC(=O)N1C/C(=C/c2ccc(Cl)cc2)C(=O)/C(=C/c2ccc(Cl)cc2)C1 | -26.1% (active) | -94% (active) | -30.6% (active) | -50.7% (active) | -20.7% (active) | -26.7% (active) | -11.1% (active) | -8.59% (active) | -27.9% (active)
COc1ccc(Nc2nc3ccc(NC(=O)NC4CCCCC4)cc3[nH]c2=O)cc1 | 91.6% | 94.5% | 117% | 94.8% | 87.7% | 109% | 91.6% | – | 103%

Compound | growth (SN12C renal) | growth (UO-31 renal) | growth (TK-10 renal) | growth (ACHN renal) | growth (CAKI-1 renal) | growth (A498 renal) | growth (CCRF-CEM leukemia) | growth (MOLT-4 leukemia) | growth (SR leukemia)
COc1cc(Cl)cc(-c2nn(-c3cccc(NC(=O)Nc4ccc(Cl)c(Cl)c4)c3)cc2-c2ccncc2)c1 | 15.5% | 0.635% (active) | 19.8% | 9.65% (active) | 7.49% (active) | -9.54% (active) | 5.73% (active) | -16.1% (active) | -18.5% (active)
Cc1cc(Cc2cc(C)c(O)c(C)c2)cc(C)c1O | 65.3% | 61.2% | 77.5% | 72.1% | 42.8% | 97.5% | – | 22.8% | 25.1%
COc1ccc(-c2nc3sc(-c4ccc(OC)cc4)c(-c4ccc(OC)cc4)n3c2/C=C/c2ccc(C(C)C)cc2)cc1 | 99.2% | 83.6% | 97.7% | 97.9% | 82.2% | 99.1% | 96% | – | 97.4%
CS(=O)(=O)Nc1ccc(Nc2c3ccccc3nc3cc(N)ccc23)cc1 | 5.31% (active) | 28.6% | 62.3% | 24.9% | 19.9% | 57.1% | – | 5.41% (active) | 8.53% (active)
Cc1ccc(N=Nc2c(N)nc(N)[nH]c2=O)cc1C | 105% | 72.5% | 110% | 106% | 94.4% | 103% | – | 93.2% | 88.3%
COc1ccc(-c2nn(-c3cccc(NC(=O)c4ccc5c(c4)OCCO5)c3)cc2-c2ccncc2)cc1Cl | 51.6% | 16% | 36.2% | 41.4% | 15% | -19.3% (active) | 7.54% (active) | 11.3% | -9.34% (active)
COc1ccc(-n2c(SCc3cc(OC)c(OC)c(OC)c3)nc3ccc(C)cc3c2=O)cc1 | 82.2% | 47.2% | 94.2% | 66.7% | 54.2% | 38% | – | 56% | 23%
N#CCCN1C/C(=C/c2ccccc2)C(=O)/C(=C/c2ccccc2)C1 | 25.3% | 51.6% | 95.6% | 8.94% (active) | 19.1% | 106% | -1.14% (active) | 4.56% (active) | -2.02% (active)
CCN(CC)CCC(=O)Nc1cccc2c1C(=O)c1c(c(O)c3ccccc3c1O)C2=O | 59.5% | -68% (active) | 95.6% | 21.6% | 14% | 71.4% | -3.1% (active) | 2.61% (active) | 6.44% (active)
COc1ccc(-c2nc3sc(-c4ccccc4)c(-c4ccccc4)n3c2/C=C/C(=O)c2ccccn2)cc1 | 86.6% | 66% | 90.7% | 66.2% | 87.1% | 96.1% | 52.4% | 45.7% | 78.4%
COc1ccc(-c2nn(-c3cccc(NC(=O)c4cc(C(F)(F)F)cc(C(F)(F)F)c4)c3)cc2-c2ccncc2)cc1Cl | 78.1% | 43% | 85.5% | 66.2% | 50.1% | 39.7% | 64.4% | 69.5% | 36.3%
Nc1c(C(=O)Nc2ccccc2Cl)sc2nc3c(cc12)C(=O)CCC3 | 56.7% | 68.9% | 64.3% | 57.1% | 20.7% | -10.9% (active) | – | 86.8% | 42.3%
Cn1c([N+](=O)[O-])cnc1/C=C1\Oc2ccccc2C1=O | -18.2% (active) | -39.3% (active) | -28.8% (active) | 3.1% (active) | -23% (active) | -3.16% (active) | 2.77% (active) | – | 9.62% (active)
COc1cc(Nc2ccnc(NCCNc3ccnc4cc(Cl)ccc34)n2)cc(OC)c1 | 52% | 37% | 48.3% | 30.7% | 40.8% | 39.9% | – | 15.3% | –
COc1cc(/C=C\c2cc(OC)c(OC)c(OC)c2)cc(NS(=O)(=O)c2ccc(Cl)cc2)c1OC | 27.2% | 35.9% | 55.2% | 39% | 37.1% | -5.88% (active) | 14.6% | – | 14.4%
